Records with an inconclusive call do not appear. Calls of active or inactive are those of the source. The call rests on the fitted dose curve; in most records, active means well fitted curve in the direction sought with a large enough effect; inconclusive means small, poorly fitted or top-dose-only effect, or another doubt; inactive means no such curve, though single readings can be large; an effect the other way counts as inactive or inconclusive.
target: Aldehyde dehydrogenase, mitochondrial (Homo sapiens) (UniProt P05091); assay: qHTS for Inhibitors of the Aldehyde Dehydrogenase Family (ALDH2) Primary screen (AID 2061308); conditions: ALDH2 enzyme inhibition qHTS, 1536-well; series mostly up to 56 µM; activity change, negative = inhibition: at the top concentration;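 further: plate controls were vehicle for no effect and reference inhibitor for full effect; nearly all actives have a fitted effect of over 55% in size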

SMILES | activity change, negative = inhibition
COc1ccccc1N1CCN(CCCNc2cc(=O)n(C)c(=O)n2C)CC1 | -13% (inactive)
CC(C)NCC(O)COc1cccc2[nH]ccc12 (stereo not given) | 5.35% (inactive)
CCNc1nc2c(ncn2[C@H]2C[C@H](O)[C@@H](CO)O2)c(=O)[nH]1 | -1.5% (inactive)
CN1CCC[C@@H]1Cc1c[nH]c2ccc(CCS(=O)(=O)c3ccccc3)cc12 | -11.9% (inactive)
Nc1ncnc2c1c(-c1ccc(Oc3ccccc3)cc1)cn2C1CCCC1 | -17.6% (inactive)
O=C(Nc1ccc2[nH]ncc2c1)C1CCC1 | 0.927% (inactive)
Clc1ccc2c(c1)N=C(N1CCNCC1)c1ccccc1N2 | -1.77% (inactive)
CCCCN(CC)c1nc(C)nc2c1c(C)cn2-c1c(C)cc(C)cc1C | -13.2% (inactive)
O=C(O)CCc1nc(-c2ccccc2)c(-c2ccccc2)o1 | 1.48% (inactive)
CCN1CCC[C@H]1CNC(=O)c1cc(S(N)(=O)=O)ccc1OC | 8.25% (inactive)
Cc1nn(-c2ccccc2)c(C)c1/C=N/N1CCN(Cc2ccccc2)CC1 | 9.87% (inactive)
CN(C)CCC(c1ccccc1)c1ccccn1 (stereo not given) | 0.995% (inactive)
CS(=O)(=O)c1ccc(-n2nc(C(F)(F)F)cc2-c2ccc(F)cc2)cc1 | -1.97% (inactive)

target: Retinaldehyde dehydrogenase 3 (Homo sapiens) (UniProt P47895); assay: qHTS for Inhibitors of the Aldehyde Dehydrogenase Family (ALDH1A3) Confirmatory screens (AID 2061311); conditions: ALDH inhibition qHTS; series mostly up to 46 µM; activity change, negative = inhibition: at the top concentration; further: nearly all actives have a fitted effect of over 60% in size; further: potency means the concentration at half of the fitted maximal effect; on activity change, negative = inhibition: on the % scale 0 is the no-effect control and ±100 the full control effect

SMILES | activity change, negative = inhibition | Potency
Cc1[nH]c(=O)c(C#N)cc1-c1ccncc1 | -20.7% (inactive) | 
O=Nc1ccc2oc(=O)ccc2c1 |  | 0.283 µM (active)
O=c1ccc2c(OCCCCc3ccccc3)c3ccoc3cc2o1 |  | 12.6 µM (active)
CN1CCC2(CCN3CCc4c(oc5ccccc45)C3C2)N(C)C1=O (stereo not given) | -21.6% (inactive) | 
Cc1cn[nH]c1 | -0.28% (inactive) | 
O=NN(CCCl)C(=O)NCCCl |  | 12.7 µM (active)
Cc1scc2c1N(C(=O)CN1CCN(C)CC1)c1ccccc1NC2=O | -11.8% (inactive) | 
Cc1cc(O)c2c(c1)C(=O)c1cc(O)cc(O)c1C2=O |  | 11.3 µM (active)
O=C(O)/C(=C/c1c(C(=O)O)[nH]c2cc(Cl)cc(Cl)c12)c1ccccc1 | -12.3% (inactive) | 
c1ccc(C(NCCNC(c2ccccc2)c2ccccc2)c2ccccc2)cc1 | -17.2% (inactive) | 
CCc1ccc(/C=C2/SC(=S)NC2=O)cc1 | -4.23% (inactive) | 
NC(=O)c1cc[n+](CC2=C(C(=O)O)N3C(=O)[C@@H](NC(=O)[C@@H](c4ccccc4)S(=O)(=O)[O-])[C@H]3SC2)cc1 | -16% (inactive) | 
O=C(/C=C/c1ccc(O)cc1)c1ccc(O)cc1O |  | 0.504 µM (active)
CC1CN(S(=O)(=O)c2cccc3cnccc23)CCN1 (stereo not given) | -22.7% (inactive) | 
CN1CCN(CC(=O)N2c3ccccc3C(=O)Nc3cccnc32)CC1 | -13.5% (inactive) | 
CC1=C(C)C(=O)C(CCCCC#CCCCC#CCO)=C(C)C1=O |  | 0.504 µM (active)
O=c1c(O)c(-c2cc(O)c(O)c(O)c2)oc2cc(O)cc(O)c12 |  | 5.65 µM (active)

— PubChem BioAssay (NCATS)
